Screening results: PubChem BioAssay, The Scripps Research Institute Molecular Screening Center
ABHD5 PLIN5 PPI: inhibitors of human ABHD5-perilipin-5 interaction | Split G. princeps luciferase complementation, luminescence, 4 h | inhibition, % at 4 µM | 360,000 tested, 0.78% active | AID 602281;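 active = inhibition above the mean inhibition across every tested compound plus 3 SD, cut at about 22% in these data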;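 also: 0% = DMSO only wells and the 100% control is not disclosed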
TLR4-MyD88 BLA: inhibitors of human TLR4-MyD88 binding; O00206+Q99836; HeLa CL3-4 TLR4/MyD88 BLA complementation, FRET ratio; inhibition, % at 8.4 µM; 200,000 tested, 0.18% active; in the data active = inhibition above about 25%;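 also: 0% = vehicle and 100% = reference inhibitor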
rCAG RNA binder: molecules binding r(CAG) RNA repeats; r(CAG) RNA repeat, TO-PRO-1 dye displacement fluorescence; inhibition, % at 3 µM; 370,000 tested, 1.3% active; AID 651821;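 active = inhibition above the plate cutoff, the mean of all test compounds on that plate plus 3 SD, cut at about 35% in these data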;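 also: 0% = DMSO alone and 100% = 100 µM mitoxantrone as full dye displacement; higher means more dye released from RNA so lower well fluorescence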
TLR9-MyD88 inh: TLR9-MyD88 interaction inhibition | Q9NR96+Q99836 | CHO BLA complementation TLR9-MyD88, CCF4 FRET ratio | inhibition, % at 4.98 µM | 340,000 tested, 0.21% active | AID 504734;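 active = inhibition above the mean over all tested compounds plus 3 SD, cut at about 21% in these data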;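 also: 0% = DMSO only wells and 100% = clavulanate BLA inhibitor control wells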
NOD2-RIPK2 inh: NOD2-RIPK2 protein interaction inhibition; O43353; CHO BLA complementation NOD2-RIPK2, CCF4 ratio; inhibition, % at 4.98 µM; 360,000 tested, 0.38% active; AID 624267; in the data active = inhibition above about 21%;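 also: 0% = vehicle only and 100% = reference blocker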
PRMT1 inh: blocks human protein arginine methyltransferase 1. recombinant PRMT1, activity-based probe fluorescence polarization. inhibition, % at 2.79 µM. Q99873. 370,000 tested, 1.3% active;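 active = inhibition above about 21% made by adding two undisclosed values, limit read from the data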
TLR9-MyD88 cf: TLR9-MyD88 interaction inhibition, confirmation. shares compounds with TLR9-MyD88 inh. CHO TLR9/MyD88 BLA complementation, CCF4 FRET ratio. inhibition, % at 4.98 µM. 680 tested, 51% active;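 active = mean inhibition across three repeats above about 21% taken from the earlier screen, limit read from the data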;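 also: blue over green emission ratio reports constitutive TLR9 MyD88 association via BLA complementation; 0% = DMSO vehicle wells and 100% = clavulanate BLA inhibitor wells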
BLA counter-1: non-selective beta-lactamase inhibitors in TLR9-MyD88 counter-screen. shares compounds with TLR9-MyD88 inh. CHO-BLA cells, CCF4 FRET ratio, BLA reporter. inhibition, % at 4.98 µM. 680 tested, 7% active. AID 540251;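 active = mean inhibition above a 50% cutoff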;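 also: counterscreen of TLR9-MyD88 hits on CMV-driven BLA in CHO-K1 cells; 0% = DMSO alone and 100% = clavulanate blocking BLA; higher means less blue over green ratio so more BLA blockade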
TLR9 CHO tox: counter-screen for TLR9-MyD88 inhibitors: cytotoxicity in CHO cells | shares compounds with TLR9-MyD88 inh | luminescence | inhibition, % at 4.98 µM | 680 tested, 39% active | AID 588336; in the data active = inhibition above about 11%
ABHD5 PLIN5 conf: ABHD5-PLIN5 interaction inhibition, confirmed; shares compounds with ABHD5 PLIN5 PPI; biochemical ABHD5-PLIN5 interaction, luminescence; inhibition, % at 4 µM; 2,200 tested, 67% active; in the data active = inhibition above about 23%;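 also: 0% = DMSO vehicle wells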
HNF4 split-luc: active in HNF4 split-luciferase counter-screen for ABHD5-PLIN5 inhibitors; inhibition, % at 4 µM; AID 651674; 2,200 tested, 77% active; shares compounds with ABHD5 PLIN5 PPI; HNF4 dimerization, luminescence, biochemical;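 active = mean inhibition across replicate wells exceeding the computed hit threshold, cut at about 13% in these data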;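 also: light from luciferase halves that rejoin when HNF4 fusion proteins dimerize; 0% = DMSO only wells and the 100% control is not given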
NOD2-RIPK2 conf: confirmation of human NOD2-RIPK2 interaction inhibitors | inhibition, % at 4.98 µM | CHO cells, NOD2-RIPK2 BLA complementation, CCF4 FRET | shares compounds with NOD2-RIPK2 inh | 1,200 tested, 70% active;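 active = mean inhibition across replicates above a set limit taken from the earlier primary screen, cut at about 21% in these data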;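 also: 0% = DMSO-only wells and the high end = clavulanate BLA-blocked wells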
BLA counter-2: NOD2-RIPK2 counterscreen BLA reporter activity; CHO BLA reporter, CCF4 FRET ratio; 1,200 tested, 57% active; inhibition, % at 4.98 µM; shares compounds with NOD2-RIPK2 inh;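 active = mean inhibition above the low-control mean inhibition plus three low-control SD, cut at about 11% in these data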;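 also: 0% = DMSO only wells and 100% = clavulanate high control wells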
* marks the source's active call; other numbers are inactive results; / = not tested or not shown. This is a sample that favours compounds with a hit; in the whole collection about 3.3% have one here.

SMILES	ABHD5 PLIN5 PPI	TLR4-MyD88 BLA	rCAG RNA binder	TLR9-MyD88 inh	NOD2-RIPK2 inh	PRMT1 inh	TLR9-MyD88 cf	BLA counter-1	TLR9 CHO tox	NOD2-RIPK2 conf	BLA counter-2	others
CC(C)(C)OC(=O)NCC(=O)Oc1cc2oc(=O)cc(-c3ccccc3)c2cc1Cl	-10.6	20.9	9.3	47.0*	36.0*	-1.1	16.5	20.7	-0.6	43.4*	48.3*
Cc1ccccc1NC(=O)c1nc(S(C)(=O)=O)ncc1Cl	38.1*	/	1.2	38.1*	29.8*	6.2	36.6*	13.1	87.2*	59.7*	29.1*	ABHD5 PLIN5 conf=58.7*;HNF4 split-luc=84.7*
CC(=O)Nc1ccc(NC(=O)C(C)OC(=O)c2ccc3c(c2)OCCO3)cc1 (configuration not stated)	-0.2	/	0.7	-9.2	-12.7	-1.6	/	/	/	/	/
CCN(c1ccccc1)S(=O)(=O)c1ccc(NC(=O)c2nc(S(C)(=O)=O)ncc2Cl)cc1	77.5*	/	/	60.7*	96.6*	/	59.4*	39.1	100.1*	97.5*	48.7*	ABHD5 PLIN5 conf=89.0*;HNF4 split-luc=104.2*
Cc1ccc(S(=O)(=O)N2CN(CC3CCCO3)c3nc4ccccc4nc32)c(C)c1 (configuration not stated)	1.2	/	6.8	-16.8	-13.7	-1.9	/	/	/	/	/
O=C(NC1CC1)c1cccc2c1C(=O)c1ccc(N3CCC(Cc4ccccc4)CC3)cc1S2(=O)=O	-5.3	/	-1.3	31.6*	33.5*	0.1	20.6	25.1	2.4	44.6*	50.2*
C=C(C)C#CCNCc1ccccc1	/	/	0.6	/	/	-1.6	/	/	/	/	/
O=C(Cn1c(=O)sc2ccccc21)Nc1ccc(O)cc1	-3.7	-7.6	4.5	-15.8	6.1	9.1	/	/	/	/	/
CCCCNC(=O)COC(=O)c1c2c(nc3ccccc13)/C(=C\c1cccs1)CC2	-2.6	/	20.4	45.2*	55.4*	2.5	46.6*	55.7*	7.7	66.4*	76.5*
Cc1ccc2c(c1)[C@@H]1[C@H](CO2)[C@H](c2ccccc2)[C@]2(C)C(=O)N[C@H](C)C(=O)N12	-2.1	/	-0.7	-0.2	4.9	2.4	/	/	/	/	/
O=C(/C=C/c1cn(CC(O)CN2CCCCC2)c2ccccc12)c1cccs1 (configuration not stated)	12.4	21.6	3.7	25.0*	28.3*	-5.7	22.1*	20.3	4.5	50.8*	50.2*
COc1ccc(-c2noc(CCC(=O)O)n2)cc1	-2.6	0.0	-1.3	-10.3	-5.1	-2.9	/	/	/	/	/
CCC(OC(=O)c1ccc(S(C)(=O)=O)c([N+](=O)[O-])c1)C(=O)NC1C2CC3CC(C2)CC1C3 (configuration not stated)	7.0	/	2.7	/	14.4	5.5	/	/	/	/	/
CNC(=S)Nc1cc(C)ccc1OC(F)F	-9.2	1.2	-0.4	-8.5	-4.6	2.5	/	/	/	/	/
CCOC(=O)c1nc(S(C)(=O)=O)ncc1Cl	54.7*	14.4	0.0	34.1*	21.5*	3.6	36.8*	26.8	42.9*	56.2*	24.9*	ABHD5 PLIN5 conf=56.1*;HNF4 split-luc=90.2*
COc1cccc(CNC(=O)CSc2nc3ccc(C)cc3[nH]2)c1	-4.5	/	-4.4	12.9	-15.4	-1.0	/	/	/	/	/
Cc1ccccc1CS(=O)(=O)c1ncc(Cl)c(C(=O)Nc2ccc(F)cc2)n1	77.5*	/	1.0	34.5*	93.9*	17.1	33.6*	19.9	89.6*	82.8*	33.1*	ABHD5 PLIN5 conf=88.7*;HNF4 split-luc=90.2*
CC[C@]12c3[nH]c4cc(-c5ccco5)ccc4c3CCN1C(=O)[C@@H](CC(=O)NCCc1ccccn1)C[C@@H]2C(=O)N1CCN(C(=O)C2CC2)CC1	14.2	/	5.9	7.5	-8.0	5.0	-2.9	-2.8	0.9	/	/
Cc1cccc(C(=O)NCC(=O)OC(C)C(=O)Nc2ccc(Cl)cn2)c1 (configuration not stated)	2.0	/	-1.5	2.5	-7.4	-0.2	/	/	/	/	/
COc1ccc(OC)c(NC(=O)c2nc(S(=O)(=O)Cc3ccccc3)ncc2Cl)c1	49.9*	/	7.9	57.4*	94.0*	12.5	53.3*	43.6	98.6*	101.7*	48.6*	ABHD5 PLIN5 conf=92.6*;HNF4 split-luc=87.0*
Cc1cc(NS(=O)(=O)c2ccc(NC(=O)CSc3nnc(-c4cccnc4)n3-c3ccccc3)cc2)nc(C)n1	/	/	14.1	/	/	-4.4	/	/	/	/	/
Nc1cccc2c1C(=O)N(C(=O)c1cccc(S(=O)(=O)N3CCCCCC3)c1)C2=O	-3.5	16.5	4.8	25.3*	28.2*	5.5	15.9	14.2	3.8	33.3*	38.2*
Clc1ccccc1/C=N/NC1=Nc2cccc3cccc1c23	13.6	14.1	7.5	30.7*	36.1*	0.3	12.9	12.5	11.0*	30.2*	29.1*
OCC[C@@H]1C[C@H](O)[C@@H](O)[C@]2(OCc3ccc(CO)cc32)O1	-0.5	/	0.8	/	7.0	0.0	/	/	/	/	/
O=C1C(c2ccccc2)CN1Cc1ccccc1 (configuration not stated)	0.4	/	0.1	/	-1.9	-0.1	/	/	/	/	/
COc1ccccc1N1C(=O)C2C(C(=O)c3ccccc3)=NN(c3ccccc3)C2C1=O (configuration not stated)	-0.3	/	3.0	46.6*	52.1*	1.9	25.6*	24.6	2.1	58.8*	64.1*
CS(=O)(=O)c1sc(C#N)c2c1C(=O)CC(c1ccccc1)C2 (configuration not stated)	56.6*	/	-1.8	58.3*	98.5*	18.5	52.9*	38.1	99.7*	94.1*	36.1*
COc1ccc(S(=O)(=O)N2CCOc3ccccc32)cc1	-6.8	/	0.2	-3.2	10.2	-0.1	/	/	/	/	/
CC1CCCC(=NNC(=O)C2COc3ccccc3O2)C1 (configuration not stated)	-8.8	/	0.9	-1.0	1.2	3.0	/	/	/	/	/
COC(=O)C[C@@H]1C=C[C@H](NC(=O)Nc2cc(F)ccc2F)[C@@H](CO)O1	1.5	/	0.8	/	-5.8	1.3	/	/	/	/	/
